72 molecules from PubChem BioAssay AID488969 (Vanderbilt High Throughput Screening Facility, 2010) can be followed below.

Structures are written as SMILES. The full ranking holds about 110,000 compounds; the median of “z-score” is about -0.1, and the highest 2% start at about 2. For the sample, the highest values were picked, then their nearest neighbours and some compounds at random. Active and inactive are the calls of the source.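 Rule for the calls: active = z-score in the third read window above 3 or below -3; inactive = the rest.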

Chain of Metabotropic glutamate receptor 8 (Rattus norvegicus) (P70579 whole entry, looked up): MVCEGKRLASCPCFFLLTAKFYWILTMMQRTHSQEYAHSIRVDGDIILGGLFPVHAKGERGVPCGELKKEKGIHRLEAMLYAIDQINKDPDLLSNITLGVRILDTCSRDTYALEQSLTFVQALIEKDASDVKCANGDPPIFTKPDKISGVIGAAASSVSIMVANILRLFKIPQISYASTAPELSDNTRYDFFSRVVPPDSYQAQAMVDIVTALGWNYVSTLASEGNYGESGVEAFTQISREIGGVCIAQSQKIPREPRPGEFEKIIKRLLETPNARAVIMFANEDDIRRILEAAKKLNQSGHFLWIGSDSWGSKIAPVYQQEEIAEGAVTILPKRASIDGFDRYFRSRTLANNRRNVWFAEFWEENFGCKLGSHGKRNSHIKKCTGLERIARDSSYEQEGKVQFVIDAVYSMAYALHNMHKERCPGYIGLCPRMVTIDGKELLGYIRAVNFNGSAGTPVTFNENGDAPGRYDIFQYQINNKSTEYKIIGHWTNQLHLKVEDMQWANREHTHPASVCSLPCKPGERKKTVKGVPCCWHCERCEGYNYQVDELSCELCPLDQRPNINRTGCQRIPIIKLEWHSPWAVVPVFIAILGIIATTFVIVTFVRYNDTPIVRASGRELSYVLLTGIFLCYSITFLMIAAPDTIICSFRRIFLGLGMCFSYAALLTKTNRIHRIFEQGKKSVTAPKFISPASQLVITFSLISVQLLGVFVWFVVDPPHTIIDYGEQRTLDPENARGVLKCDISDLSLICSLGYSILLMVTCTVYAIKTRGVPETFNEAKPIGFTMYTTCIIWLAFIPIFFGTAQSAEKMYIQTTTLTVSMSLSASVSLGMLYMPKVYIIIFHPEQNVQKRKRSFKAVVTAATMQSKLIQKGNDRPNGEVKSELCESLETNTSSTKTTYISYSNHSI

The experiment has as its target Metabotropic glutamate receptor 8 (Rattus norvegicus) (UniProt P70579). The experiment in a line: mGluR8 Gi/Go-coupled signaling modulation – cell-based, rat, thallium flux, HTS, primary screen (AID 488969). The conditions noted are these: HEK293 rat mGluR8, GIRK (G protein-gated inwardly rectifying potassium channel) thallium flux, FluoZin2; at 10 µM; stronger effect = higher value; submaximal glutamate (EC20) added with thallium.
Turning to `Cc1cccc(C(=O)NCCc2nnc(SCC(=O)Nc3nc(C)cs3)n2C)c1`, the z-score came to 2.62.
Take `FC(F)(F)c1cnc(NNC(=S)Nc2ccc(Cl)cc2)c(Cl)c1`: the z-score is 6.35 (active).
Molecule `CCOC(=O)c1c(NC(=O)C2CCCO2)sc(C(N)=O)c1C` (configuration not stated) displayed a z-score of -0.0328.
With `CN(C(=S)NC(=O)CCCOc1ccc(Cl)cc1Cl)c1ccccc1`, the z-score is 4 (active).
In the case of `CCOn1c(=O)c(-c2cccs2)[n+]([O-])c2ccccc21`, the z-score stood at -2.21.
For `CC(C)(C)c1ccc(NC(=O)COC(=O)c2ccc([N+](=O)[O-])s2)cc1`, the z-score came out at 2.01.
Take `CC(=O)/C=C(\C)Nc1ccc(-c2cnc(-c3ccccc3)o2)cc1`: the z-score is 0.0863.
As for `Cc1ccc(C(=O)O)cc1S(=O)(=O)N1CCC(C(=O)O)CC1`, the z-score is 0.299.
`c1cnc(N2CCSCC2)nc1` registered a z-score of -0.316.
The same measure for `COc1ccc(/C(C)=N/NC(=S)NCc2ccco2)cc1`: 4.34 (active).
Consider `Cc1cc(C(=O)N2CCN(C(c3ccccc3)c3ccccc3)CC2)no1`, for which the z-score was -0.079.
On to `CCN(C(=O)CSc1nc2cc(C(F)(F)F)ccc2n1Cc1ccccc1)C1CCS(=O)(=O)C1` (configuration not stated), for which the z-score is -0.724.
For the molecule `O=C(CC12CC3CC(CC(C3)C1)C2)N1CCCC1`, the z-score was -0.327.
`CN(C(=S)Nc1ccc(Oc2ccccc2)cc1)C1CCCCC1`: the z-score was 0.0776.
The molecule `Cc1cc(C)c(-n2c(C)cc(/C=C3/NC(=O)NC3=O)c2C)c(C)c1` displayed a z-score of 2.07.
As to `O=S1(=O)CC(N2CCOCC2)c2ccccc21` (configuration not stated), the z-score was -0.0158.
For `Cn1c(-c2sc3cc(C(F)(F)F)cnc3c2-c2ccccc2)n[nH]c1=S`, the z-score was 1.26.
The same measure for `CCOC(=O)N1CCC(N2C(=O)c3ccccc3C2Nc2ccc3c(C)cc(=O)oc3c2)CC1` (configuration not stated): 4.01 (active).
On to `Cc1cccc(C)c1NC1=NC(=S)N(c2ccc(N(C)C)cc2)C1(C)C`, for which the z-score was 1.87.
As to `CN(CC(=O)NCCN1CCN(c2ccccc2)CC1)S(=O)(=O)c1ccc2c(c1)CCC(=O)N2`, the z-score is 0.291.
For the molecule `CCc1ccc2nc(Nc3nc(COC)cc(=O)[nH]3)nc(C)c2c1`, the z-score is 2.69.
In turn, `Cc1cccc(N2CCN(C(=O)COc3ccc4c(c3)CCC4)CC2)c1C` showed a z-score of -0.161.
The same measure for `CCOC(=O)C1C(=O)C=C(c2ccc(C)cc2)CC1c1ccco1` (configuration not stated): -0.0925; for `CCN(CC)S(=O)(=O)c1ccc(NCc2ccccc2)nc1`: -0.962; for `O=C(NC1CCc2ccccc21)C1CCN(S(=O)(=O)c2ccc(-n3cnnn3)cc2)CC1` (configuration not stated): 0.204.
Regarding `COCCCNS(=O)(=O)c1ccc(OC)c(Cl)c1Cl`, the z-score is 0.284.
The same measure for `Cc1cc(C(F)(F)F)nc(SCC(=O)NC2=NC(=O)C(C)S2)n1` (configuration not stated): 0.475; for `Nn1c(SCc2cccc3ccccc23)nnc1-c1ccco1`: 0.217; for `Cc1sc(NC(=O)c2cc(-c3ccc(Cl)cc3)nc3ccccc23)c(C(N)=O)c1C`: -0.126.
On to `Cc1ccc(NC(=S)NCCO)c(C)c1`, for which the z-score was -0.044.
As to `Cc1cccc(NC(=O)CN(c2ccc(C(C)C)cc2)S(=O)(=O)c2c(C)nn(C)c2C)n1`, the z-score turned out to be 2.21.
As for `COc1ccc(CSc2cccc3cccnc23)cc1[N+](=O)[O-]`, the figure is 0.224.
The molecule `Cc1ccc(-c2noc(CCC(=O)NC3CCN(Cc4ccccc4)CC3)n2)cc1` had a z-score of 2.02.
Molecule `CCOc1cc(CNCCSc2nnnn2C)cc(Br)c1OCc1ccc(F)cc1` showed a z-score of 0.297.
The same measure for `CC(C)NC(=O)C12CC3CC(C1)CC(n1cnc(Cl)n1)(C3)C2`: -0.0733; for `CCn1c(-c2ccc(C)cc2)n[nH]c1=S`: -0.192.
Take `NC(=O)CSc1nnc(-c2ccc(S(=O)(=O)N3CCCC3)cc2)o1`: the z-score was determined as -0.271.
`COC(=O)CSC1=C(C#N)C(c2sccc2C)CC(=O)N1` (configuration not stated) yielded a z-score of 0.174.
As for `N=C(N)SCc1nc2ccccn2c1Br`, the figure is 0.308; as for `CCOC(=O)c1c(NC(=O)CNCCOC)sc2c1CCCC2`, -1.06.
The same measure for `O=C(CSc1nnnn1-c1cccc2c1CCCC2)N1CCCC1`: 0.0215; for `CC1CC(=S)Nc2ccccc2S1` (configuration not stated): 1.11; for `CSc1ccccc1NC(=O)CN(c1ccccc1Br)S(C)(=O)=O`: 2.04.
For `COc1ccc(NC(=O)c2ccco2)cc1NC(=O)c1ccc(Br)o1`, the z-score was determined as -0.82.
The same measure for `CNC(=S)N1CCN(C(=O)c2ccco2)CC1`: 2.05; for `O=C(NNc1nc(-c2ccccc2)cs1)c1ccccc1`: -1.53.
On to `CCOC(=O)C1=C(CC)OC(N)=C(C#N)C1c1cccs1` (configuration not stated), for which the z-score is -0.237.
As for `Cc1cccc(NC(=S)NC(=O)c2ccco2)n1`, the z-score is 3.93 (active).
The molecule `COc1cc(-c2cc3nc(C)c(C)c(=O)n3[nH]2)cc(OC)c1OC` gave a z-score of 2.19.
With `CCOC(=O)C1=C(C)NC(=O)NC1c1ccc(OC)c(CN2CCOCC2)c1` (configuration not stated), the z-score came to 0.00374.
As for `Cc1cccc(NC(=O)Nc2ccc(C)c(C)c2)n1`, the figure is -0.316; as for `CCCCOC(=O)CNc1n[nH]c(=S)[nH]c1=O`, 0.182; as for `O=C(Cn1nc(-c2ccc(Cl)cc2)c2ccccc2c1=O)Nc1cccnc1`, -0.258.
In turn, `COc1cc(CNC2CCCC2)cc(Cl)c1OCc1ccc(F)cc1` yielded a z-score of -0.271.
With `c1ccc(OCCSc2nc3ccccc3[nH]2)cc1`, the z-score stood at 2.69.
`COc1cc(-c2nnc(-c3cc(OC)c(OC)c(OC)c3)o2)cc(OC)c1OC` came in with a z-score of -1.02.
In turn, `COc1cccc(OC)c1NC(=O)CN1CCC(NC(=O)c2cccc(F)c2)CC1` had a z-score of -0.0108.
`CC/C(=N\NC(=O)c1csc(C)c1C)c1cccs1` had a z-score of 1.32.
As for `CCOC(=O)c1nnn(-c2nonc2N)c1-c1cccc2ccccc12`, the z-score turned out to be -1.66.
On to `O=C(NNC(=O)C1COc2ccccc2O1)c1ccccc1` (configuration not stated), for which the z-score is 0.0265.
Take `Oc1ccc(Cl)cc1CNc1ccc(Br)cn1`: the z-score is 0.33.
Molecule `Cc1cccc(Oc2ccccc2NC(=O)c2cnccn2)c1` displayed a z-score of -0.109.
The molecule `COc1cc(C(=O)NCCc2ccc3c(c2)OCCO3)ccc1OCC(=O)N1CCOCC1` yielded a z-score of 0.0469.
Take `O=C(CSCCO)Nc1cccc([N+](=O)[O-])c1`: the z-score came out at -1.53.
In the case of `COc1cccc2c1OC[C@@H](CO)[C@H]2N(C)C(=O)Nc1ccccc1`, the z-score was 6.33 (active).
Regarding `O=C(CSc1n[nH]c(-c2ccc(S(=O)(=O)N3CCCCC3)cc2)n1)Nc1nccs1`, the z-score was 0.951.
Consider `Cc1cc(C)nc(NC(=O)CCC2CCCC2)c1`, for which the z-score is -0.0409.
The molecule `C[C@H](C(=O)C=[N+]=[N-])N1C(=O)c2ccccc2C1=O` showed a z-score of -0.275.
As for `O=[N+]([O-])c1ccc(-c2cn(-c3ccccc3)c(=S)[nH]2)cc1`, the figure is -0.00967; as for `CC(C)OC(=O)c1c(N)n(CCCN2CCOCC2)c2nc3ccccc3nc12`, -0.444.
In turn, `c1ccc(-n2c(SCc3nc(-c4cccs4)no3)nnc2-c2ccco2)cc1` gave a z-score of -1.55.
`OCCN(Cc1ccccc1)Cc1ccccc1Cl` yielded a z-score of 0.0815.
